Where “and” joins values, the source holds several entries; their conditions need not be identical. Equal values may be shown once. Records with an inconclusive call do not appear. A structure can be active in one record and inactive in another. Calls of active or inactive are those of the source. Rule for the calls, unless noted: active = hit-call score of the fitted dose curve at least 0.9, where 1 is the maximum; inactive = score below 0.9.
Tests used:
[1] = ATG_NFI_CIS: Attagene CIS-FACTORIAL HepG2 Assay for human Nuclear Factor I (NFI) (AID 2282989); details: HepG2 cis-regulatory reporter, NFI response element transcription; actives raise or lower the signal
Outline: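 HepG2 cells transiently transfected with cis-element-driven multiplexed reporter transcription units, dosed for 24 h. Reporter mRNA quantified by RT-PCR, fluorescent labelling, HpaI digestion and capillary electrophoresis; bidirectional fit versus DMSO baseline.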

[2] = biological target: Myc proto-oncogene protein (Homo sapiens) (UniProt P01106); assay: ATG_Myc_CIS: Attagene CIS-FACTORIAL HepG2 Assay for human Myelocytomatosis (Myc) Proto-Oncogene Transcription Factor (AID 2282990); details: HepG2, Attagene cis-reporter transcription factor activity; actives raise or lower the signal
Sequence of Myc proto-oncogene protein (Homo sapiens) (P01106 whole entry, looked up): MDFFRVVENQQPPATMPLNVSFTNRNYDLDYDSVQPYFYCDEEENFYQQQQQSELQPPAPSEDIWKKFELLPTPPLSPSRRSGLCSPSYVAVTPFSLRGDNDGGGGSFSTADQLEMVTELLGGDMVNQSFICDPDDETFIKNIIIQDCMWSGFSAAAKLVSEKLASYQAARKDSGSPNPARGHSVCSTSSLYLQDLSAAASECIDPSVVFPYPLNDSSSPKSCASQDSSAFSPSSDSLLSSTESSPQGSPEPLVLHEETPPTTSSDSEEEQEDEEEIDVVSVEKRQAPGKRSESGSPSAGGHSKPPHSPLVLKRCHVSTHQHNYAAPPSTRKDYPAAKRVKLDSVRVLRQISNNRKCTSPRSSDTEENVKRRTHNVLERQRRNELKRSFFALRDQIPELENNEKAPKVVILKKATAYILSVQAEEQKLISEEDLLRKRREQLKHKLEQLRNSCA
Outline: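 Cells of the HepG2 human liver line bear multiple cis-driven reporter transcription units. Reporter mRNA after 24 h exposure is reverse-transcribed, amplified, labelled and resolved by capillary electrophoresis, with gain- or loss-of-signal fitting relative to DMSO.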

[3] = ATG_NF_kB_CIS: Attagene CIS-FACTORIAL HepG2 Assay for human Nuclear Factor Kappa B (NF-kB) (AID 2282991); details: HepG2 Attagene cis-factorial NF-kB reporter mRNA; actives raise or lower the signal
Outline: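 HepG2 cells transiently transfected with multiplexed cis-element reporter units measuring endogenous transcription factor activity; reporter mRNA read 24 h after dosing by RT-PCR, fluorescent labelling, HpaI digestion and capillary electrophoresis. Bidirectional fit against DMSO baseline.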

[4] = ATG_Oct_MLP_CIS: Attagene CIS-FACTORIAL HepG2 Assay for human Octamer-Binding Transcription Factor (Oct) (AID 2282993); details: HepG2 Attagene cis-factorial Oct reporter, mRNA; actives raise or lower the signal
Outline: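 HepG2 cells transiently transfected with cis-promoter-driven multiplexed reporter transcription units, dosed for 24 h. Reporter mRNA quantified by RT-PCR, fluorescent labelling, HpaI digestion and capillary electrophoresis; bidirectional fits versus DMSO baseline.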

[5] = biological target: Cellular tumor antigen p53 (Homo sapiens) (UniProt P04637); assay: ATG_p53_CIS: Attagene CIS-FACTORIAL HepG2 Assay for human p53 Transcription Factor (AID 2282994); details: HepG2 p53 cis-element reporter, Attagene mRNA; actives raise or lower the signal
Sequence of Cellular tumor antigen p53 (Homo sapiens) (P04637 whole entry, looked up): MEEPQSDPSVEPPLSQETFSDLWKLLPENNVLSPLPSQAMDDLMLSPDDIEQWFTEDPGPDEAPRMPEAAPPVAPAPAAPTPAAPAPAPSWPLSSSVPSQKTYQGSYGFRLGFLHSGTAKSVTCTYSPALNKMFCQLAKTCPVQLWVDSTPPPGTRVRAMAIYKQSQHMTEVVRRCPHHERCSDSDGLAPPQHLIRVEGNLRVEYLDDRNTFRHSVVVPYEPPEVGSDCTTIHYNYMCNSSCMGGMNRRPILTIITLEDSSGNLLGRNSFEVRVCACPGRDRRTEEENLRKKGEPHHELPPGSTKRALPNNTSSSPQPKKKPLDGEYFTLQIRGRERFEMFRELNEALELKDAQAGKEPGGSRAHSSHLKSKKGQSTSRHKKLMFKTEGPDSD
Outline: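 Using HepG2 hepatoma cells carrying cis-acting multiplexed reporters, mRNA induction is detected after a 24 h exposure. Gain- and loss-of-signal responses are fitted relative to DMSO-treated cells.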

[6] = biological target: human Peroxisome Proliferator-activated Receptor alpha (PPARa), PPARA (gene 5465) (UniProt Q07869); assay: ATG_PPARa_TRANS: Attagene TRANS-FACTORIAL HepG2 Assay for human Peroxisome Proliferator-activated Receptor alpha (PPARa) (AID 2283001; active = hit-call score of the fitted dose curve at least 0.9, where 1 is the maximum)
Sequence of human Peroxisome Proliferator-activated Receptor alpha (PPARa), PPARA (gene 5465) (Q07869 whole entry, looked up, the tested form may be a part): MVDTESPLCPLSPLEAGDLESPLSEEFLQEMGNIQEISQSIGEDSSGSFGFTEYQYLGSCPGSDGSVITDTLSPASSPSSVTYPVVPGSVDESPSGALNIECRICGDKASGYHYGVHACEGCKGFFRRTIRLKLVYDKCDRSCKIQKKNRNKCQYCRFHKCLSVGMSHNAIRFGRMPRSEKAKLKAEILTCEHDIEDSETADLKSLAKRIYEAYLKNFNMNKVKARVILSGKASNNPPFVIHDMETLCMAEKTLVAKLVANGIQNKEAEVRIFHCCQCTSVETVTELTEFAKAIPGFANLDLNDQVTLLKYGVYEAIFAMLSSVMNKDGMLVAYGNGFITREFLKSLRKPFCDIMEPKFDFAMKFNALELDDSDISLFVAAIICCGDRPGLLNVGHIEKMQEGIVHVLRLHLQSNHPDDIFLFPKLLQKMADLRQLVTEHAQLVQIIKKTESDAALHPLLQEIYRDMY
Outline: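 Read-out is fluorescence of reporter cDNA fragments resolved by capillary electrophoresis after RT-PCR. Human HepG2 liver cells carried transfected PPARa-Gal4 chimera and GAL4-UAS reporter units, treated 24 h; activity scored as increase over DMSO.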

[7] = biological target: Peroxisome proliferator-activated receptor gamma (Homo sapiens) (UniProt P37231); assay: ATG_PPARg_TRANS: Attagene TRANS-FACTORIAL HepG2 Assay for human Peroxisome Proliferator-activated Receptor-gamma (PPARg) (AID 2283007; active = hit-call score of the fitted dose curve at least 0.9, where 1 is the maximum)
Sequence of Peroxisome proliferator-activated receptor gamma (Homo sapiens) (P37231 whole entry, looked up, the tested form may be a part): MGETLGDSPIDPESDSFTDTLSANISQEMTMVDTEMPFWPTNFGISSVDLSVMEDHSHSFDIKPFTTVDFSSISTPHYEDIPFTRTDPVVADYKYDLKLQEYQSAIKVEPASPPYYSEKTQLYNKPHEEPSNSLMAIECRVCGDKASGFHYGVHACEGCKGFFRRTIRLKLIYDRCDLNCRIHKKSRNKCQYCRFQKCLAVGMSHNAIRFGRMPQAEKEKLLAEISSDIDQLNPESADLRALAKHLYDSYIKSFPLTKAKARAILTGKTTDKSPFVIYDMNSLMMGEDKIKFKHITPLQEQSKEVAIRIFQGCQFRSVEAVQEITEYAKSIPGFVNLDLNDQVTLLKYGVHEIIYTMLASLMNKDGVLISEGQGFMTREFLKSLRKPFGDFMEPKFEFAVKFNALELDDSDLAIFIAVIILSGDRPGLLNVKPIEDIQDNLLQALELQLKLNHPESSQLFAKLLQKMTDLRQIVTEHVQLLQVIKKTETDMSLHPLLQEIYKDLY
Outline: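 HepG2 cells transiently transfected with multiplexed GAL4-UAS reporter units and exogenous chimeric NR-Gal4 proteins; reporter mRNA quantified after 24 h compound exposure by RT-PCR, fluorescent labelling, HpaI digestion and capillary electrophoresis; gain-of-signal fitted versus DMSO baseline.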

[8] = biological target: Nuclear receptor subfamily 1 group I member 2 (Homo sapiens) (UniProt O75469); assay: ATG_PXR_TRANS: Attagene TRANS-FACTORIAL HepG2 Assay for human Pregnane X Receptor (PXR) (AID 2283008; active = hit-call score of the fitted dose curve at least 0.9, where 1 is the maximum)
Sequence of Nuclear receptor subfamily 1 group I member 2 (Homo sapiens) (O75469 whole entry, looked up, the tested form may be a part): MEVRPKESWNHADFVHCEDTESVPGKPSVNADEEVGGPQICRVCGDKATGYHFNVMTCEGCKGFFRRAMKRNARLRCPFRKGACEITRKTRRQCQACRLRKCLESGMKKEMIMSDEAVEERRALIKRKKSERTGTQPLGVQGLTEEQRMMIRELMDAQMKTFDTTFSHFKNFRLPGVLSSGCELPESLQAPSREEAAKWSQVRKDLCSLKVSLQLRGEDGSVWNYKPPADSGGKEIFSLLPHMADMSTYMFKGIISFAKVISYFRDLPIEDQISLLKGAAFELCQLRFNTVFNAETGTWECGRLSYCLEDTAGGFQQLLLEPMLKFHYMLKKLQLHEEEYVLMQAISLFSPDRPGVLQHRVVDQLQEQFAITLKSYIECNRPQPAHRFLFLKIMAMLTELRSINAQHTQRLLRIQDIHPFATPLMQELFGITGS
Outline: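 Fluorescence intensity of FAM-labelled, HpaI-digested reporter amplicons, separated by capillary electrophoresis, quantifies induction. HepG2 cells with PXR-Gal4 trans-reporter system were exposed 24 h; DMSO defines baseline.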

[9] = ATG_NRF2_ARE_CIS: Attagene CIS-FACTORIAL HepG2 Assay for human Nuclear Factor Erythroid 2 Related Factor 2 (NFR2) response to Antioxidant Response Elements (ARE) (AID 2282992); details: HepG2 Attagene ARE/NRF2 reporter, transcription factor activity; actives raise or lower the signal;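 for AC50: reporter mRNA level measured by RT-PCR and capillary electrophoresis fluorescence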
Outline: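 Cis-factorial assay: transfected HepG2 reporter library, 24 h dosing, mRNA readout via RT-PCR/CE; DMSO-referenced bidirectional analysis.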

[10] = biological target: human Peroxisome Proliferator-activated Receptor delta (PPARd), PPARD (gene 5467) (UniProt Q03181); assay: ATG_PPARd_TRANS: Attagene TRANS-FACTORIAL HepG2 Assay for human Peroxisome Proliferator-activated Receptor delta (PPARd) (AID 2283002; active = hit-call score of the fitted dose curve at least 0.9, where 1 is the maximum)
Sequence of human Peroxisome Proliferator-activated Receptor delta (PPARd), PPARD (gene 5467) (Q03181 whole entry, looked up): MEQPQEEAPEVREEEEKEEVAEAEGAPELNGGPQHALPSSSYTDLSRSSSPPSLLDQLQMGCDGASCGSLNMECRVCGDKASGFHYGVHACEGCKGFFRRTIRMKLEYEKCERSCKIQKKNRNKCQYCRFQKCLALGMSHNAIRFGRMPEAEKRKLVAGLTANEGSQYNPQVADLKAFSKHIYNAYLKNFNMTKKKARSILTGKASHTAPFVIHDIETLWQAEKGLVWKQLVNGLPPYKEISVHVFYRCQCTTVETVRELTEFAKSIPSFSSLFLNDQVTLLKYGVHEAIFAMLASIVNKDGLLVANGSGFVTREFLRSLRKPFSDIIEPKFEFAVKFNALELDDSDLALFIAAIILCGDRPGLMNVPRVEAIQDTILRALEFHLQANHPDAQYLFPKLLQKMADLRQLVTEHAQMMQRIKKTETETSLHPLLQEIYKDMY
Outline: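 Cell-based TRANS reporter: HepG2, transient MRTU transfection, 24 h exposure. Readout = reporter mRNA (RT-PCR/CE, 6-FAM). Gain-of-signal fit vs DMSO control.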

[11] = biological target: human Retinoic Acid Receptor beta (RARb), RARB (gene 5915) (UniProt P10826); assay: ATG_RARb_TRANS: Attagene TRANS-FACTORIAL HepG2 Assay for human Retinoic Acid Receptor beta (AID 2283004; active = hit-call score of the fitted dose curve at least 0.9, where 1 is the maximum)
Sequence of human Retinoic Acid Receptor beta (RARb), RARB (gene 5915) (P10826 whole entry, looked up, the tested form may be a part): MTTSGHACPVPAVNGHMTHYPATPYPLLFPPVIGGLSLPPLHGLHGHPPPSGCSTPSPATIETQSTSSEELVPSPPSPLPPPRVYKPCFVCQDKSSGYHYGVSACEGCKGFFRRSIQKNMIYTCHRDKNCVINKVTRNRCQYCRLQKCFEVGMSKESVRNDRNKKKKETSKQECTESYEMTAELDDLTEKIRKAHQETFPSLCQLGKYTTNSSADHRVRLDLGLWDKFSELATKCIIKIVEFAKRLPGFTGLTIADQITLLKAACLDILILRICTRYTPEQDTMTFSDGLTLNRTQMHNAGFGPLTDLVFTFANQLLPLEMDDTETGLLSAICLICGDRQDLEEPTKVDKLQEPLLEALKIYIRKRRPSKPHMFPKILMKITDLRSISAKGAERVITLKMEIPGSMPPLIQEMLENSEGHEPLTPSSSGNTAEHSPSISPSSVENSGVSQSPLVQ
Outline: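 Fluorescent capillary-electrophoresis detection of GAL4-UAS reporter mRNA defines the endpoint, with induction over DMSO-treated wells scored as activity. Transiently transfected human hepatoma HepG2 cells expressing exogenous NR–Gal4 proteins are exposed to test chemicals for 24 h.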

[12] = biological target: Retinoic acid receptor alpha (Homo sapiens) (UniProt P10276); assay: ATG_RARa_TRANS: Attagene TRANS-FACTORIAL HepG2 Assay for human Retinoic Acid Receptor alpha (RARa) (AID 2283005; active = hit-call score of the fitted dose curve at least 0.9, where 1 is the maximum)
Sequence of Retinoic acid receptor alpha (Homo sapiens) (P10276 whole entry, looked up, the tested form may be a part): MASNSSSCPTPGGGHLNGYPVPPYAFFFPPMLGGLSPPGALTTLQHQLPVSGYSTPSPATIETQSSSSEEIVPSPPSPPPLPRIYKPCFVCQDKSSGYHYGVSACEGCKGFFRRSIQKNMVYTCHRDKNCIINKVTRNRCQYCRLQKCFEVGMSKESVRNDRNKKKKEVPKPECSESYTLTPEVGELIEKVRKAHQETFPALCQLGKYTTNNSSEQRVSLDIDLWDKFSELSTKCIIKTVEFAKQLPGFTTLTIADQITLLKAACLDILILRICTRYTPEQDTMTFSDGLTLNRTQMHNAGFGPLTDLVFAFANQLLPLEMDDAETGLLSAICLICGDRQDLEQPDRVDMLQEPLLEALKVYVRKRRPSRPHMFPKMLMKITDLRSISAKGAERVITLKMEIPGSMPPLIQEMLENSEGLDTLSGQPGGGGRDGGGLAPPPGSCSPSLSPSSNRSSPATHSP
Outline: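 Reporter transcripts, measured by RT-PCR with fluorescent labeling and capillary electrophoresis after 24 h dosing, reflect activity of an exogenous human RARa–GAL4 fusion in transiently transfected HepG2. Fitted for increase relative to DMSO.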

[13] = biological target: human Retinoic Acid Receptor gamma (RARg), RARG (gene 5916) (UniProt P13631); assay: ATG_RARg_TRANS: Attagene TRANS-FACTORIAL HepG2 Assay for human Retinoic Acid Receptor gamma (RARg) (AID 2283009; active = hit-call score of the fitted dose curve at least 0.9, where 1 is the maximum)
Sequence of human Retinoic Acid Receptor gamma (RARg), RARG (gene 5916) (P13631 whole entry, looked up, the tested form may be a part): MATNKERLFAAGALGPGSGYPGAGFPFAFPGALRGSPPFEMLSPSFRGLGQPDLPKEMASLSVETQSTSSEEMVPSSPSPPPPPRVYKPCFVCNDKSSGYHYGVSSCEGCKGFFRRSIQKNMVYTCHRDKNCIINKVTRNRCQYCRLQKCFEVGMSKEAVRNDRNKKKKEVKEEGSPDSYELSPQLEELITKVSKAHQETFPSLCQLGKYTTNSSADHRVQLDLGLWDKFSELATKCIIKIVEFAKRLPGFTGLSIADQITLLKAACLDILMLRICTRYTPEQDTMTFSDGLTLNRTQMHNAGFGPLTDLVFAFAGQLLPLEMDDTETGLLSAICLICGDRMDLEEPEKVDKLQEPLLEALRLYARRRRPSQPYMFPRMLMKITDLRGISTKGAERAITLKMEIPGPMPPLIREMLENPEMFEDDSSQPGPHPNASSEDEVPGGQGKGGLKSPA
Outline: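 HepG2 transiently transfected with GAL4-UAS reporter units and chimeric NR-Gal4 constructs; 24 h compound exposure. Reporter mRNA quantified by RT-PCR, FAM labeling, HpaI digestion and capillary electrophoresis; gain-of-signal versus DMSO.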

[14] = biological target: human RAR-related Orphan Receptor beta (RORb), RORB (gene 6096) (UniProt Q92753); assay: ATG_RORb_TRANS: Attagene TRANS-FACTORIAL HepG2 Assay for human RAR-related Orphan Receptor beta (RORb) (AID 2283010; active = hit-call score of the fitted dose curve at least 0.9, where 1 is the maximum)
Sequence of human RAR-related Orphan Receptor beta (RORb), RORB (gene 6096) (Q92753 whole entry, looked up, the tested form may be a part): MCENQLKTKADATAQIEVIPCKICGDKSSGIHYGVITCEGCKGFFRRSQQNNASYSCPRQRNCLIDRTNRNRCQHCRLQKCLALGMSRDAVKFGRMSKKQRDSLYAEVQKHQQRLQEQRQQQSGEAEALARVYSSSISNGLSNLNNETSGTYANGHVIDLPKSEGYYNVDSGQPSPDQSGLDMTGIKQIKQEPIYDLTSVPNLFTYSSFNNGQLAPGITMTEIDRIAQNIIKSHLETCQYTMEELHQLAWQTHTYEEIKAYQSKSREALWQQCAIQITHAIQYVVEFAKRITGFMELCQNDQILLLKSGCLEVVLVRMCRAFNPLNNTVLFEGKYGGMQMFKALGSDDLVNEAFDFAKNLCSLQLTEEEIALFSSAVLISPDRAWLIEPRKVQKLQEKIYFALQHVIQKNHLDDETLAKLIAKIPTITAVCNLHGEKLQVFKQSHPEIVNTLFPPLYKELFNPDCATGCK
Outline: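 HepG2 cells transiently transfected with GAL4-UAS reporter units expressing chimeric NR-Gal4 protein; reporter mRNA measured 24 h after dosing by RT-PCR, 6-FAM labelling and capillary electrophoresis. Gain-of-signal fitted relative to DMSO baseline.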

[15] = BSK_3C_TissueFactor: BioMAP Diversity Plus: 3C Assay for Tissue Factor Biomarker Activity (AID 2282997); details: BioMAP 3C HUVEC, tissue factor biomarker readout; actives raise or lower the signal
Outline: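 Endothelial monolayers (human umbilical vein, primary) are dosed, incubated 24 h, and assayed for Tissue Factor by ELISA; DMSO serves as negative control for bidirectional fitting.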

[16] = BSK_3C_uPAR: BioMAP Diversity Plus: 3C Assay for Urokinase-type plasminogen activator receptor (uPAR) Biomarker Activity (AID 2282998); details: BioMAP 3C HUVEC, uPAR biomarker ELISA; actives raise or lower the signal
Outline: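 Human umbilical vein endothelial primary cells were exposed to test chemical for 24 h. Cell-surface uPAR was then quantified by ELISA, and responses were fitted bidirectionally against DMSO as negative control and baseline.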

[17] = BSK_3C_VCAM1: BioMAP Diversity Plus: 3C Assay for Vascular cell adhesion molecule 1 (VCAM1) Biomarker Activity (AID 2282999); details: BioMAP 3C HUVEC, VCAM1 ELISA, cytokine-stimulated; actives raise or lower the signal
Outline: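 Endothelial cells from human umbilical vein are treated with test chemical. At 24 h, VCAM-1 is measured by ELISA, and responses in either direction are fitted relative to DMSO.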

[18] = BSK_4H_Eotaxin3: BioMAP Diversity Plus: 4H Assay for Eotaxin 3 Biomarker Activity (AID 2283000); details: primary human endothelial cells (HUVEC); actives raise or lower the signal;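 for outcome: CCL26 protein level quantified by ELISA in parallel with SRB cytotoxicity check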
Outline: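 ELISA quantitation of CCL26 (Eotaxin-3) protein from chemically dosed human vascular endothelial cells at 24 h; increases and decreases both scored relative to DMSO-treated baseline.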

[19] = read-out: Intercellular Adhesion Molecule 1 (ICAM1), ICAM1 (gene 3383); assay: BSK_3C_ICAM1: BioMAP Diversity Plus: 3C Assay for Intercellular Adhesion Molecule 1 (ICAM1) Biomarker Activity (AID 2283003); details: primary human endothelial cells (HUVEC); actives raise or lower the signal
Outline: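 HUVEC primary cells stimulated under 3C conditions; ICAM1 measured by ELISA 24 h after compound dosing. Curves fitted bidirectionally against the DMSO baseline. Overt cytotoxicity checked by SRB staining of parallel cultures.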

[20] = BSK_3C_Proliferation: Cell Proliferation Assessment in the BioMAP Diversity Plus: 3C Assay (AID 2283006); details: primary human endothelial cells (HUVEC)
Outline: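 Subconfluent HUVEC (3C system) cultured with chemical; relative cell number read at 48 h by sulforhodamine B total-protein staining (0.1% SRB after 10% TCA fixation, 560 nm). Bidirectional fit relative to DMSO.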

C=CC(F)(F)C(F)(F)C(F)(F)C(F)(F)F
outcome [1]: inactive
outcome [2]: inactive
outcome [3]: inactive
outcome [4]: inactive
outcome [5]: inactive
outcome [6]: inactive
outcome [7]: inactive
outcome [8]: inactive

O=C1c2ccccc2C(=O)c2c(O)c(O)cc(O)c21
outcome [1]: inactive
outcome [2]: inactive
AC50 [9]: 5.36 µM (active)
outcome [4]: inactive
outcome [5]: inactive
outcome [6]: inactive
outcome [10]: inactive
outcome [11]: inactive
outcome [12]: inactive
AC50 [7]: 31.9 µM (active)
AC50 [8]: 31.5 µM (active)
outcome [13]: inactive
outcome [14]: inactive

CCC(C)c1nccnc1OC (stereo not drawn)
outcome [1]: inactive
outcome [2]: inactive
outcome [9]: inactive
outcome [4]: inactive
outcome [5]: inactive
outcome [6]: inactive
outcome [11]: inactive
outcome [12]: inactive
outcome [7]: inactive

O=C1OC2(c3ccccc31)c1cc(I)c(O)c(I)c1Oc1c2cc(I)c(O)c1I
outcome [1]: inactive
outcome [2]: inactive
outcome [9]: inactive
outcome [4]: inactive
outcome [5]: inactive
AC50 [15]: 12 µM (active)
AC50 [16]: 5.04 µM (active)
AC50 [17]: 12 µM (active)
AC50 [18]: 8.42 µM (active)
outcome [6]: inactive
outcome [10]: inactive
AC50 [19]: 12 µM (active)
outcome [20]: inactive
AC50 [8]: 5.08 µM (active) and 15.4 µM (active)
outcome [8]: inactive
outcome [14]: inactive

Clc1ccc(Nc2nnc(Cc3ccncc3)c3ccccc23)cc1
outcome [1]: inactive
outcome [2]: inactive
AC50 [9]: 18.7 µM (active)
outcome [4]: inactive
outcome [5]: inactive
outcome [15]: inactive
outcome [16]: inactive
outcome [17]: inactive
outcome [18]: inactive
outcome [10]: inactive
outcome [19]: inactive
outcome [20]: inactive
AC50 [7]: 26.9 µM (active)
AC50 [8]: 3.3 µM (active)
outcome [13]: inactive

COC(O)c1ccccc1 (stereo not drawn)
outcome [1]: inactive
outcome [2]: inactive
outcome [9]: inactive
outcome [4]: inactive
outcome [5]: inactive
outcome [6]: inactive
outcome [10]: inactive
outcome [11]: inactive
outcome [12]: inactive
outcome [7]: inactive
outcome [8]: inactive
outcome [14]: inactive

CCCCCC(C)OC(=O)COc1ccc(Cl)c2cccnc12 (stereo not drawn)
outcome [1]: inactive
outcome [2]: inactive
AC50 [9]: 42.4 µM (active)
outcome [4]: inactive
outcome [5]: inactive
outcome [6]: inactive
outcome [10]: inactive
AC50 [7]: 34.9 µM (active)
outcome [8]: inactive
outcome [13]: inactive

NS(=O)(=O)O
outcome [1]: inactive
outcome [2]: inactive
outcome [9]: inactive
outcome [4]: inactive
outcome [5]: inactive
outcome [6]: inactive
outcome [10]: inactive
outcome [7]: inactive
outcome [8]: inactive
outcome [14]: inactive

Source: PubChem BioAssay (EPA / NIEHS)
